# Test results as given in PubChem BioAssay (NCATS).
# Results filed as inconclusive are left out. Entries that show only a call come without a potency. Unmarked numbers belong to inactive results. Active and inactive are the calls of the source. Calls come from the whole dose curve; as a rule, active = well fitted curve in the direction sought with a large enough effect; inconclusive = small, poorly fitted or top-dose-only effect, or another doubt; inactive = no such curve, though single readings can be large; an effect the other way counts as inactive or inconclusive.
# Assays:
# [1] = P-glycoprotein substrates identified in KB-3-1 adenocarcinoma cell line, qHTS therapeutic library screen (AID 1346986); note: nearly all actives have a fitted effect of over 60% in size;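 note: potency is for cytotoxicity meaning loss of cell viability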
# How it was run: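 Counter-screen: cherry-picked hits retested in the KB pair and in HEK-293 pcDNA/MDR-19 cells ± tariquidar. Primary screen used 72 h CellTiter-Glo viability in KB-3-1 and KB-8-5-11.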
# [2] = P-glycoprotein substrates identified in KB-8-5-11 adenocarcinoma cell line, qHTS therapeutic library screen (AID 1346987); note: nearly all actives have a fitted effect of over 65% in size; for activity change, negative = cytotoxicity: series mostly up to about 44 µM
# How it was run: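 P-gp-mediated resistance screen: KB-8-5-11 cells treated 72 h with compounds in dose-response. CellTiter-Glo viability.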
# Potency is the fitted concentration of half-maximal effect.
smiles,measurement,setting,value
C[C@@H]1O[C@@H](OC[C@H]2O[C@@H](OC(CCCCc3ccc(O)cc3)CCc3ccc(O)cc3)[C@H](O)[C@@H](O)[C@@H]2O)[C@H](O)[C@H](O)[C@H]1O (stereo partly drawn),Potency,[1],inactive
same,Potency,[2],inactive
CC1OC(OC2C(O)C(OC3CCC4(C)C(CCC5(C)C4CC=C4C6CC(C)(COC7OC(CO)C(O)C(O)C7O)CC(O)C6(C)CCC45C)C3(C)C)OC(C(=O)O)C2O)C(O)C(O)C1OC1OCC(O)C(O)C1O (stereo not drawn),outcome,[1],inactive [at 9.29 µM]
same,"activity change, negative = cytotoxicity",[2],1.43% [at 9.29 µM]
CC(C)=CCC/C(C)=C/CO[C@@H]1O[C@H](CO)[C@@H](O)[C@H](O)[C@H]1O,Potency,[1],inactive
same,Potency,[2],inactive
CC1(C)CC[C@]2(C(=O)O[C@@H]3O[C@H](CO[C@@H]4O[C@H](CO)[C@@H](O)[C@H](O)[C@H]4O[C@@H]4O[C@H](CO)[C@@H](O)[C@H](O)[C@H]4O)[C@@H](O)[C@H](O[C@@H]4O[C@H](CO)[C@@H](O)[C@H](O)[C@H]4O)[C@H]3O)CC[C@]3(C)C(=CCC4[C@@]5(C)CC[C@@H](O)[C@@](C)(C(=O)O[C@@H]6O[C@H](CO)[C@@H](O)[C@H](O)[C@H]6O)C5CC[C@]43C)[C@@H]2C1 (stereo partly drawn),outcome,[1],inactive [at 9.29 µM]
same,outcome,[2],inactive [at 9.29 µM]
C[C@@H]1CC[C@]2(C(=O)O[C@@H]3O[C@H](CO)[C@@H](O)[C@H](O)[C@H]3O)CC[C@]3(C)C(=CCC4[C@@]5(C)C[C@@H](O)[C@H](O)[C@@](C)(C(=O)O[C@H]6[C@H](O)C[C@@]7(C)C(CC[C@]8(C)C7CC=C7[C@H]9[C@](C(=O)O[C@@H]%10O[C@H](CO)[C@@H](O)[C@H](O)[C@H]%10O)(CC[C@@H](C)[C@@]9(C)O)CC[C@]78C)[C@@]6(CO)C(=O)O)C5CC[C@]43C)[C@@H]2[C@]1(C)O (stereo partly drawn),outcome,[1],inactive [at 9.29 µM]
same,"activity change, negative = cytotoxicity",[2],1.31% [at 9.29 µM]
CC(C(O)/C=C/C(C)(C)O)C1CCC2(C)C3C(=O)C=C4C(CCC(O)C4(C)C)C3(C)CCC12C (stereo not drawn),Potency,[1],inactive
same,Potency,[2],inactive
CO[C@H]1O[C@@H]2O[C@]3(C)CC[C@H]4[C@H](C)CC[C@@H]([C@H]1C)[C@@]24OO3,Potency,[1],inactive
same,Potency,[2],inactive
C=C1[C@@H]2CC[C@@H]3[C@@](CCC4C(C(=O)O)(C(=O)O)C[C@@H](O[C@@H]5O[C@H](CO)[C@@H](O)[C@H](O)[C@H]5OC(=O)CC(C)C)C[C@]43C)(C2)[C@H]1O (stereo partly drawn),Potency,[1],inactive
same,Potency,[2],inactive
COC(=O)CC(O)CC(O)/C=C/c1c(C)ccc2c1C(O)CC(C)C2 (stereo not drawn),Potency,[1],inactive
same,Potency,[2],inactive
COc1ccc(N2CCOCC2)c2sc(NC(=O)N3CCC(C)(O)CC3)nc12,Potency,[1],inactive
same,Potency,[2],inactive
CCOC(=O)C(CCc1ccccc1)NC1CSC(c2cccs2)CN(CC(=O)O)C1=O (stereo not drawn),Potency,[1],inactive
same,Potency,[2],inactive
CC1(C)CC[C@]2(C(=O)O[C@@H]3O[C@H](CO)[C@@H](O)[C@H](O)[C@H]3O)CC[C@]3(C)C(=CCC4[C@@]5(C)C[C@@H](O)[C@H](O)C(C)(C)C5CC[C@]43C)C2[C@@H]1O (stereo partly drawn),Potency,[1],inactive
same,Potency,[2],inactive
CC1(O)CCCC2(C)C1CCC13CC(CO)C(CCC12)C3 (stereo not drawn),Potency,[1],inactive
same,Potency,[2],inactive
CCC[C@@H]1O[C@@H]2C[C@H]3[C@@H]4CCC5=CC(=O)C=C[C@]5(C)[C@H]4[C@@H](O)C[C@]3(C)[C@]2(C(=O)CO)O1,Potency,[1],inactive
same,Potency,[2],inactive
C=C1C(=O)OC2C1C(O)CC1(C)C(O)CCC(C=O)C21 (stereo not drawn),Potency,[1],inactive
same,Potency,[2],inactive
CC12CCC3c4ccc(OC5OC(C(=O)O)C(O)C(O)C5O)cc4CCC3C1CCC2O (stereo not drawn),Potency,[1],inactive
same,Potency,[2],inactive
Cc1c(CN2CCN(C(=O)C(C)O)CC2)sc2c(N3CCOCC3)nc(-c3cnc(N)nc3)nc12 (stereo not drawn),Potency,[1],259 nM (active)
same,Potency,[2],820 nM (active)
CC1=CC2C(CC1OC1OC(CO)C(O)C(O)C1O)C(C)CC(=O)C2C(C)C (stereo not drawn),Potency,[1],inactive
same,Potency,[2],inactive
C=C1C(=O)OC2CC3(C)C(CC12)C(C)=CC(O)C3OC(C)=O (stereo not drawn),Potency,[1],inactive
same,Potency,[2],inactive
COc1cc(C(=O)OC[C@@]2(O)CO[C@@H](O[C@H]3[C@H](Oc4ccc(C(=O)O)cc4OC)O[C@H](CO)[C@@H](O)[C@@H]3O)[C@@H]2O)ccc1O,Potency,[1],inactive
same,Potency,[2],inactive
CCCCNc1ncc2c(-c3ccc(CN4CCN(C)CC4)cc3)cn(C3CCC(O)CC3)c2n1 (stereo not drawn),Potency,[1],517 nM (active)
same,Potency,[2],1300 nM (active)
COC(=O)C(C)C1CCC2(C)C(=O)C=CC(C)(O)C2C1O (stereo not drawn),Potency,[1],inactive
same,Potency,[2],inactive
C[C@H]1CC[C@@H]2N(C1)C[C@@H]1[C@H]([C@@H](O)[C@H](O)[C@]3(O)[C@H]1C[C@@]14OC5(O)[C@@H](C[C@@H](O)[C@@H]31)[C@]4(C)CC[C@@H]5O)[C@]2(C)O,Potency,[1],inactive
same,Potency,[2],inactive
CN[C@@H]1[C@H](O[C@H]2[C@H](O[C@@H]3[C@@H](O)[C@H](O)[C@@H](N=C(N)N)[C@H](O)[C@H]3N=C(N)N)O[C@@H](C)[C@]2(O)C=O)O[C@@H](CO)[C@H](O)[C@H]1O,Potency,[1],inactive
same,Potency,[2],inactive
